Holding throughout (test): NCI-60 one-dose screen, 48 h (100 = growth as untreated, 0 = no growth, -100 = all killed)
Common to all, as to settings: 10 µM unless noted

Assay [1] deals with NCI-H226 lung.
The test system of assay [2] is NCI-H322M lung.
The test system of assay [3] is HOP-62 NSCLC.
Assay [4] concerns NCI-H460 lung.
The test system of assay [5] is HOP-92 NSCLC.
Assay [6] has as its system NCI-H522 lung.
The test system of assay [7] is A549/ATCC NSCLC.
The subject of assay [8] is 786-0 renal.
Assay [9] relates to COLO 205 colon.
Assay [10] has as its system DU-145 prostate.
Assay [11] deals with K-562 leukemia.
Assay [12] deals with MALME-3M melanoma.
The test system of assay [13] is MDA-MB-231 breast.
The test system of assay [14] is RXF 393 renal.
Assay [15] relates to SF-268 CNS.
The test system of assay [16] is SF-295 CNS.
Assay [17] relates to SF-539 CNS.
Assay [18] concerns UACC-257 melanoma.
Assay [19] deals with M14 melanoma.

Compounds without any hit were thinned out: in the full panel of roughly 83,000, 20% have a hit.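 How to read the values: 0–100, growth inhibition (40 = 60% inhibited); 0, no net growth; -100 to 0, cell death (-40 = 40% of starting cells died; -100 = all dead).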 Values without a mark were called inactive. Active and inactive are the calls of the source. Rule for the calls: active = growth percent below 10; inactive = the rest.

In the case of `NS(=O)(=O)c1ccc(-n2nc(-c3ccc(Cl)cc3)c3ccccc3c2=O)cc1`, the growth in assay [1] is 96.1%; in assay [2], 148%; in assay [3], 92.6%; in assay [4], 96.3%; in [5] it was 80.9%; in [6] it was 87.4%. Besides, the growth in assay [7] was 87.5%; in [8], 92.7%; in assay [9], 111%; in [10], 111%; in assay [11], 84.2%; in assay [12], 182%. Further, the growth was 87.9% in assay [13]; 98.8% in assay [14]; 98.1% in assay [15]; 97.3% in assay [16]; 89.4% in [17]; 116% in [18]. The growth in assay [19] is 103%.
Turning to `COc1ccc(CN2c3ccccc3CCc3ccccc32)cc1F`, the growth is 52.9% in assay [1]; 57.6% in assay [2]; 36.8% in assay [3]; 6.64% (active) in [4]; 36.4% in assay [5]; -36% (active) in assay [6]. The growth in assay [7] was 21.2%; in assay [8], 33.9%; in [9], -13.9% (active); in [10] it was 8.55% (active); in assay [11], 6.04% (active); in assay [12], 84.3%. Moreover, the growth in [13] was 17.5%; in assay [14], 17.8%; in [15], 38.9%; in assay [16] it was 11.7%; in [17], -16.2% (active); in assay [18], 62%. Besides, the growth in assay [19] was -8.51% (active).
On to `CN1CCN(Cc2ccc(NC(=O)c3cncc(C#Cc4cnccc4C#N)c3)cc2C(F)(F)F)CC1`, for which the growth was 40.4% in assay [1]; 99.4% in assay [2]; 76.8% in assay [3]; 59.2% in [4]; 36% in assay [5]; 66.7% in [6]. Also, the growth is 90.4% in assay [7]; 101% in assay [8]; 24.6% in assay [9]; 65.3% in [10]; 8.21% (active) in [11]; 17.2% in [12]. Further, the growth was 68.6% in assay [13]; 76.6% in [14]; 89.9% in [15]; 96.3% in assay [16]; 42% in assay [17]; 41.1% in [18]. For the same compound, the growth in [19] is 25.4%.
As to `CCCCCCN(CCCCCC)c1ccc(/C=C2/SC(=O)NC2=O)c(C)c1`, the growth in assay [1] is 104%; in [2], 87%; in assay [3] it was 110%; in assay [4], 81.3%; in assay [5], 13.9%; in [6], 77.4%. Besides, the growth was 73.2% in assay [7]; 77.6% in assay [8]; 109% in assay [9]; 102% in assay [10]; 65.2% in assay [11]; 72.9% in assay [12]. The growth in assay [13] was 111%; in assay [14] it was 101%; in assay [15], 89.5%; in [16], 65.6%; in assay [17] it was 117%; in [18], 103%. In addition, in assay [19], the growth was 90.1%.
Take `COc1ccc(-c2[nH]c3ccc(OC)cc3c2/C=C(\C#N)S(=O)(=O)c2ccccc2)cc1`: the growth in [1] was 72.3%; in assay [2], 53.5%; in assay [3], 69.1%; in [4] it was 4.64% (active); in assay [5] it was 29.2%; in assay [6] it was 34.5%. The growth is 23.5% in assay [7]; 27.8% in [8]; -43.4% (active) in assay [9]; 17.3% in [10]; 19.8% in assay [11]; 61.3% in assay [12]. Besides, the growth was 14.9% in assay [13]; -7.82% (active) in [14]; 33.8% in [15]; 10.6% in [16]; -37.8% (active) in [17]; 81.7% in assay [18]. The growth in [19] is 25.3%.
Consider `BrCCCc1n(Cc2ccc3ccccc3c2)c2ccccc2[n+]1Cc1ccc2ccccc2c1`, for which the growth in assay [1] was -72.6% (active); in assay [2], 11.9%; in assay [3], -65.7% (active); in assay [4] it was -88.4% (active); in assay [5] it was -77% (active); in assay [6], -52.3% (active). Moreover, the growth in [7] was -54.1% (active); in assay [8], -90.7% (active); in [9] it was -61.2% (active); in [10], -62.4% (active); in [11], -13% (active); in assay [12] it was -73.2% (active). Moreover, the growth in assay [13] is -60.8% (active); in assay [14], -77.6% (active); in assay [15], -75.4% (active); in assay [16], -91.1% (active); in [17], -74.9% (active); in assay [18] it was -55.7% (active). Moreover, in assay [19], the growth was -60.4% (active).
`COc1nc2ccccc2cc1-c1nc2c(cnn2-c2ccc(Br)cc2)c(=O)[nH]1`: the growth was 39.7% in [1]; 36.5% in [2]; 24.4% in assay [3]; 13.6% in [4]; 39% in [5]; 2.63% (active) in assay [6]. For the same compound, the growth in assay [7] is 39.9%; in assay [8] it was 15.5%; in [9], -50.2% (active); in [10] it was 24.5%; in assay [11], 16.3%; in assay [12], 52.6%. Moreover, the growth in assay [13] is 66.9%; in [14], -7.26% (active); in [15], 41.3%; in assay [16], 16.9%; in [17] it was -31.7% (active); in [18] it was 46.9%. The growth in [19] was -7.56% (active).
Turning to `COc1ccc(/C=C/c2c(C(=O)/C=C/c3ccc(Cl)cc3)c(C)nc3ccccc23)cc1`, the growth is 12.4% in assay [1]; 22.7% in [3]; 0.257% (active) in assay [4]; 70.2% in assay [5]; 23.6% in [6]; 84.1% in assay [7]. Further, the growth in [8] was 14.3%; in assay [9] it was 58.4%; in [10], 13.8%; in assay [11] it was 9.27% (active); in assay [12] it was 28%; in assay [13], 34.1%. The growth is -18.6% (active) in assay [14]; 58.7% in assay [15]; 42.2% in assay [16]; 14.4% in assay [17]; 38.8% in assay [18]; 14.7% in assay [19].
Turning to `CCc1cccc2c1S/C(=C/c1ccc(Cl)cc1)C2=O`, the growth in assay [1] was 87.2%; in assay [2], 85.4%; in assay [3], 80.9%; in assay [4], 102%; in assay [5], 83.5%; in [6], 91.7%. Besides, the growth in assay [7] was 97.4%; in assay [8] it was 100%; in [9] it was 108%; in assay [10], 107%; in [11], 80.1%; in assay [12], 87.5%. Besides, the growth in [13] is 87.6%; in [14] it was 105%; in [15], 93%; in assay [16], 96.7%; in assay [17] it was 89.1%; in assay [18], 105%.
Regarding `CCCCCCn1c(-c2ccc(C(=O)O/N=C(\N)c3ccc4c(c3)OCO4)cc2)nc(-c2ccccc2)c1-c1ccccc1`, the growth is 64.6% in assay [1]; 73.9% in assay [2]; 64.8% in [3]; 4.23% (active) in assay [4]; -57.5% (active) in assay [5]; -58.9% (active) in assay [6]. Also, the growth in [7] is -25.3% (active); in assay [8] it was -65.9% (active); in assay [9], 35.7%; in [10] it was 0.0183% (active); in assay [11], -29.7% (active); in assay [12], 28.1%. Moreover, the growth in assay [13] is 26.3%; in assay [14], -27.2% (active); in [15], 41.1%; in [16], 30.6%; in assay [17], -30.2% (active); in assay [18] it was 62%. The growth in [19] was 56.2%.
Take `CCCCCCNC(=O)Oc1ccc(/C(=C(\C)c2ccc(Cl)cc2)c2ccc(OCCN(CC)CC)cc2)cc1`: the growth in [1] is 101%; in assay [2], 85.7%; in assay [3] it was 77.8%; in [4], 26.4%; in [5], 58.3%; in [6], 86.4%. Further, the growth is 58.4% in [7]; 41.2% in assay [8]; 4.94% (active) in assay [9]; 73.5% in assay [10]; 2.67% (active) in [11]; 49.3% in assay [12]. For the same compound, the growth in [13] was 65%; in assay [14], 49.7%; in assay [15], 62%; in assay [16], 84.9%; in [17], 72.3%; in assay [18], 6.29% (active). In assay [19], the growth is -4.87% (active).
For the compound `COc1c(B(O)O)cc(C)cc1-c1nc2ccc3[nH]ncc3c2c2c1CCCC2`, the growth is 73.7% in assay [1]; 106% in [2]; 43% in assay [3]; 31.4% in assay [4]; 53.8% in assay [5]; 37.3% in assay [6]. For the same compound, the growth is 52.7% in assay [7]; 48.3% in assay [8]; 19.6% in assay [9]; 72.6% in [10]; 24.1% in assay [11]; 91.6% in assay [12]. Further, the growth is 23.4% in [13]; -2.67% (active) in assay [14]; 50% in [15]; 53.1% in assay [16]; 12.5% in assay [17]; 102% in assay [18]. Besides, the growth in assay [19] was 97.4%.

The values are drawn from PubChem BioAssay (NCI).
